Sfp PPTase inh = qHTS Assay for Inhibitors of Bacillus subtilis Sfp phosphopantetheinyl transferase (PPTase); Potency, µM, for inactives: largest response in the series, negative = inhibition, hits mostly inhibitors; 310,000 tested, 3.5% active; 4'-phosphopantetheinyl transferase ffp (Bacillus subtilis), Q9F4F7; Biochemical Sfp PPTase activity, qHTS; AID 1490, 2009;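 also: the enzyme is Sfp with the accession as filed and its product quenches rhodamine fluorescence; 0% = enzyme reaction without inhibitor and -100% = no enzyme wells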
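Fluorescence-quenching assay with 15 nM Sfp, 5 uM rhodamine-CoA and 12.5 uM BHQ-2-labelled ybbR peptide in pH 7.6 Hepes/MgCl2 buffer. Enzyme was pre-incubated with compound for 15 min at room temperature. Rate was taken from the 30-min fluorescence change (525/598 nm).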
HP1b binding inh = HTS for Inhibitors of HP1-beta Chromodomain Interactions with Methylated Histone Tails. Chromobox protein homolog 1 (Homo sapiens), P83916. AlphaScreen HP1-beta / biotin-H3K9me3 peptide binding. Potency, µM (series often up to 114 µM), without a hit: at the highest dose activity change, negative = inhibition, hits mostly inhibitors. 390,000 tested, 0.56% active. AID 540317, 2011; also: nearly all actives have a fitted effect of over 70% in size
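AlphaScreen: HP1-beta (50 nM) preformed 30 min with biotin-H3(1-18)K9me3 peptide (50 nM) in PBS pH 7.4, 0.01% Tween-20. Compound added for 30 min at RT, then streptavidin donor/nickel chelate acceptor beads (10 ug/mL) for 30 min.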
G9a block = qHTS Assay for Inhibitors of Histone Lysine Methyltransferase G9a; Potency, µM (doses to about 102 µM), without a hit: at the highest dose activity, negative = inhibition, hits mostly inhibitors; G9a H3K9 monomethylation, AlphaScreen, 2 h; 350,000 tested, 8.8% active; also: % is scaled to controls: 0 for no effect and ±100 for the full control effect; nearly all actives have a fitted effect of over 75% in size
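AlphaScreen detection with an anti-monomethyl H3K9 antibody quantified product after a 2 h room-temperature reaction containing 500 nM biotinylated H3K9 peptide, 20 µM SAM and 20 nM enzyme, which had been preincubated 15 min with compound.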
BAZ2B block = qHTS Assay for Inhibitors of BAZ2B; Bromodomain adjacent to zinc finger domain protein 2B (Homo sapiens), Q9UIF8; AlphaScreen BAZ2B-H3K14Ac peptide displacement; Potency, µM (top dose mostly 114 µM), inactives show at the highest dose activity change, negative = inhibition, actives largely listed as inhibitors; 360,000 tested, 4.4% active; also: % is scaled to controls: 0 for no effect and ±100 for the full control effect; nearly all actives have a fitted effect of over 60% in size
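Compounds, titrated to a top concentration of 110 uM, were incubated 30 min at room temperature with preformed BAZ2B/acetyl-K14 H3 peptide complex (50 nM each). Proximity signal was measured by AlphaScreen after 20 min with beads.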
JMJD2A Tudor = qHTS Assay for Inhibitors of JMJD2A-Tudor Domain; Lysine-specific demethylase 4A (Homo sapiens), O75164; AlphaScreen JMJD2A-Tudor / H3K4me3 peptide binding; Potency, µM (doses to about 114 µM), inactives show at the highest dose activity change, negative = inhibition, hits mostly inhibitors; 390,000 tested, 4.4% active; AID 504339, 2011; also: % is scaled to controls: 0 for no effect and ±100 for the full control effect; nearly all actives have a fitted effect of over 50% in size
An asterisk follows results filed as active; u = inconclusive; x = not tested or not shown; [ ] = remark or other dose. Hits are enriched below; roughly 12% of the tested compounds scored in any of these assays. Calls follow the shape of the dose curve; as a rule, active = well fitted curve in the direction sought with a large enough effect; inconclusive = small, poorly fitted or top-dose-only effect, or another doubt; inactive = no such curve, though single readings can be large; an effect the other way counts as inactive or inconclusive. Potency is read from the fitted curve at half-maximal effect.

SMILES | Sfp PPTase inh | HP1b binding inh | G9a block | BAZ2B block | JMJD2A Tudor
COc1ccc2[nH]c(C(=O)O)c(CCN3C(=O)c4cccc([N+](=O)[O-])c4C3=O)c2c1 | 9% | 36% | u | 79µM* | -15%
COc1cccc(NC(=O)c2oc3ccccc3c2NC(=O)c2ccc(C(F)(F)F)cc2)c1 | x | 30% | -14%[59 µM] | -6% | -14%
CCn1nc(C(=O)Nc2ccccc2N2CCCC2)c2ccccc2c1=O | x | u | 25µM* | 40µM* | 35µM*
Cc1cc(NC(=O)CCCS(=O)(=O)c2nc(-c3cccs3)cc(C(F)(F)F)n2)no1 | -20% | 84% | 50µM* | -4% | -12%
O=C(N/N=C1/CCS(=O)(=O)c2ccc(F)cc21)c1ccccn1 | -92% | 41% | 11% | 20µM* | 13µM*
CN1CCc2c(sc3c2C(=O)NC(c2cccs2)N3)C1 (stereo unspecified) | 0% | -18% | u | -20% | u
C=C1c2cccc(OC)c2O[C@H](C(=O)OCC)[C@@H]1CCC(C)C | -1% | x | 32µM* | x | x
O=C(O)c1cccc(N2C(=O)/C(=C/c3ccc([N+](=O)[O-])cc3)C=C2c2ccccc2)c1 | u | -26% | 16µM* | 40µM* | 25µM*
Nc1n[nH]c2cc(=O)n(-c3ccc(Cl)cc3)nc12 | 9% | 44% | 45µM* | -10% | -9%
COC(=O)C1CCN(S(=O)(=O)Cc2ccccc2Cl)CC1 | 19% | 31% | 24%[59 µM] | 12% | -6%
COc1ccc(N2CCN(C(=O)CCS(=O)(=O)c3ccc(C)cc3)CC2)cc1 | 4% | -12% | 50µM* | u | -28%
Fc1cccc2sc(Nc3nc4c(F)cccc4s3)nc12 | 22% | 31% | 28%[59 µM] | -5% | -10%
O=C(CCl)N(Cc1cc(=O)[nH]c2ccccc12)c1ccccc1 | -25% | 6% | 40µM* | -4% | -29%
COc1cc(/C=C2\C(=N)N3N=C(S(C)(=O)=O)SC3=NC2=O)cc(OC)c1OCCOc1ccccc1C | -25% | u | u | 56µM* | 79µM*
COc1ccc(CCNC(=O)c2c(Cl)ccc(Cl)c2OC)cc1OC | 37% | 33% | x | 5% | -2%
COc1cc(CN2CCN(S(=O)(=O)c3ccccc3)CC2)cc(OC)c1OC | u | u | 28µM* | u | 20µM*
O=C(c1nc2ccccn2c1CN1CCCC(c2nc3ccccc3o2)C1)N1CCCC1 (stereo unspecified) | 10% | 30% | -21% | -21% | -18%
COc1ccccc1CNC(=O)CC(C)C | -3% | u | -3%[59 µM] | 2% | 28µM*
O=C(NCC(=O)N(c1ccccc1F)C(C(=O)NC1CCCC1)c1ccncc1)c1ccco1 (stereo unspecified) | 18% | 19% | -12% | 1% | 6%
Nc1nn(-c2cccc(F)n2)cc1-c1ccc(Cl)cc1 | 15% | 37% | 3% | -1% | -16%
CCN1C(=O)[C@H]2[C@H]3[C@H](O)[C@H](O)C/C(=N/O[C@@H](C)CN4CCCCc5nc(C)c(C)cc54)[C@@H]3CC[C@@H]2C1=O | 10% | x | x | x | x
CN(C)c1ccc(NC(=O)CSc2nc(C3CC3)nc3ccccc23)cc1 | -22% | -5% | 4.5µM* | -11% | u
Cc1ccc2c(c1)c1c3n2CCN(C(=O)c2ccc(C(F)(F)F)cc2)C3CCC1 (stereo unspecified) | x | -7% | u | 28µM* | u
C[C@H](NC(N)=O)C(=O)Nc1ccc(N2CCOCC2)c(S(=O)(=O)Nc2ccc(Cl)cc2)c1 | x | u | 1µM* | u | u
Cc1nnc(NC(=O)CSc2ccc3nnc(-c4ccccn4)n3n2)s1 | -2% | 34% | -33% | x | 79µM*
SMILES | Sfp PPTase inh | HP1b binding inh | G9a block | BAZ2B block | JMJD2A Tudor
O=C(O)c1cccc(C(=O)O)n1 | 4µM* | x | u | -3% | x
O=C(Nc1ccccc1)N1CCCC2(CCN(C(=O)c3cnccn3)CC2)C1 | 6% | x | 9%[12.7 µM] | x | x
Cc1ccc(CNC(=O)c2ccc(NC(=O)N3CCSc4ncccc43)cc2)cc1 | x | 56% | -6%[59 µM] | -1% | -15%
Cc1nc2ccc(NC(=O)COc3ccccc3)cc2s1 | 5% | 33% | -3% | 3% | -10%
Cn1c(N)c(C(=O)COC(=O)Cc2ccc(Br)cc2)c(=O)n(C)c1=O | x | 20% | x | x | -4%
CC1=NN(C(N)=S)C(=O)C1N=Nc1ccccc1C (stereo unspecified) | -3% | -1% | 1%[59 µM] | -11% | -25%
COc1ccc(OC)c(-c2nnc(SCC(=O)NC3CCCCC3)o2)c1 | 9% | 60% | 45µM* | 4% | -11%
CCc1ccc(-n2cc(-c3ccc([N+](=O)[O-])cc3)[nH]c2=S)cc1 | -17% | 9% | u | -36% | -24%
COc1ccc(CCN2C(=O)c3cccnc3C2=O)cc1OC | 30% | 13% | -42% | 79µM* | -12%
COc1ccc(CNc2ccccc2)cc1Br | -11% | 49% | -5%[59 µM] | 23% | -7%
CC(=O)O[C@@H]1CC2C(C)(C)C(=O)C=C[C@]2(C)C2CC[C@]3(C)C(=CC[C@H]3C3CO[C@@H](C(C)(C)O)[C@H](O)C3)[C@@]21C (stereo partly specified) | 89µM* | x | x | x | x
CCS(=O)(=O)N1CCN=C1SCc1ccc(F)cc1 | 2% | 33% | 22% | -2% | -11%
COc1ccc(-c2nc(NC(=O)c3ccccc3)sc2-c2ccc([N+](=O)[O-])cc2)cc1 | 12% | 4% | 19% | -2%[57.1 µM] | -32%
COc1ccc(C2c3c(ncn(CCCO)c3=N)Oc3ccc4ccccc4c32)cc1OC (stereo unspecified) | 0% | 8% | u | u | -26%
O=C(CSc1nc2ccccc2s1)Nc1ccc2c(c1)OCO2 | 5% | 30% | 0%[59 µM] | -9% | -18%
O=S(=O)(NCCO)c1ccc2c(c1)Cc1cc(S(=O)(=O)NCCO)ccc1-2 | 12% | 2% | 6% | 3% | -8%
CCOC(=O)N1CCN(C(=O)CSc2nnc(-c3ccc(C)c(C)c3)o2)CC1 | -3% | 66% | -10% | -7% | 4%
COc1cccc(C(=O)CN2CCN(S(=O)(=O)c3cccc([N+](=O)[O-])c3)CC2)c1 | -30% | 28% | 20µM* | 2% | -16%
O=C(C(=S)N1CCOCC1)c1c[nH]c2ccccc12 | 11µM* | 12% | -122%[59 µM] | u | 5%

Bioassay records (PubChem BioAssay)
